According to ChEMBL document CHEMBL3433997, “St. Jude Leishmania screening dataset” (2016):
Several values for one entry are separate records, joined by “and”; a condition that tells them apart may be missing. Equal entries are not always repeated.

Key:
Type in all cases: functional
[1] = target: Solute carrier family 2, facilitated glucose transporter member 1 (Homo sapiens) (UniProt P11166); assay: ST_JUDE_LEISH: Cytotoxicity at 2uM final concentration against transgenic Leishmania Mexicana promastigotes LmGLUT1 that are glucose transport deficient and complemented with the human glucose transporter GLUT1. Activity is measured by DNA content using SYBR green in vitro
[2] = target: Hexose transporter 1 (Plasmodium falciparum) (UniProt O97467); assay: ST_JUDE_LEISH: Cytotoxicity at 2uM final concentration against transgenic Leishmania Mexicana promastigotes LmPfHT that are glucose transport deficient and complemented with the Plasmodium falciparum hexose transporter. Activity is measured by DNA content using SYBR green in vitro
[3] = target: Glucose transporter (Leishmania mexicana) (UniProt O61059); assay: ST_JUDE_LEISH: Cytotoxicity at 2uM final concentration against transgenic Leishmania Mexicana promastigotes LmGT2 that are glucose transport deficient and complemented with the L. Mexicana glucose transporter 2. Activity is measured by DNA content using SYBR green in vitro

Solute carrier family 2, facilitated glucose transporter member 1 (Homo sapiens), sequence (P11166 whole entry): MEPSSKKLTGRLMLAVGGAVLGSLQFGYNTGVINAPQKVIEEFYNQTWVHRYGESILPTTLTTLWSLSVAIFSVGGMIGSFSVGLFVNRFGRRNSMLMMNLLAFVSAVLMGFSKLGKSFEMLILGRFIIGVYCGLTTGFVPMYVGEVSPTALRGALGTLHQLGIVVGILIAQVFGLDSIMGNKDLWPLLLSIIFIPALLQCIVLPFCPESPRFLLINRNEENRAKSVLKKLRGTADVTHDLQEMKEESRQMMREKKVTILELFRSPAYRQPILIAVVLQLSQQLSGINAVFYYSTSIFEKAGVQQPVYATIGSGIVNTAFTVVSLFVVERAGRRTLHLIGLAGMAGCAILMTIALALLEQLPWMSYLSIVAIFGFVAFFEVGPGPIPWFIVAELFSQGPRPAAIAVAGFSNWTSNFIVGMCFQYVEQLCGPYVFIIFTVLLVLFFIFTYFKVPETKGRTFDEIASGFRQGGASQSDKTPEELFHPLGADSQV

SMILES	inhibition [1]	inhibition [2]	inhibition [3]
COc1ccc(CC(C)NCC(O)c2cccc(Br)c2)cc1 (stereo unspecified)	10.3%	8.65%	9.13%
COc1ccc(C(=O)C2CC2CN2CC=C(c3c[nH]c4cccc(Br)c34)CC2)cc1 (stereo unspecified)	4.26%	2.54%	2.11%
O=C(Nc1ccc(Cl)c(Cl)c1)N1CCC(CN2CCC(c3c[nH]c4ccccc34)CC2)CC1	6.13%	5.01%	4.11%
COc1nc(N)ncc1C(=O)NC1CN2CCC1CC2 (stereo unspecified)	7.43%	6.98%	7.08%
CCCCCc1cc(O)c2c(c1)OC(C)(C)CC2C1=CCN(Cc2cccnc2)CC1 (stereo unspecified)	-0.46%	1.05%	0.25%
O=C(/C=C/c1ccc(O)cc1)NC1CCC(CN2CCC(c3c[nH]c4ccccc34)CC2)CC1 (stereo unspecified)	-4.73%	-2.63%	-0.07%
Cc1ccccc1CNCC(O)c1cccc(C(F)(F)F)c1 (stereo unspecified)	1.72%	2.2%	-1.33%
CCCCc1ccc2[nH]cc(C3=CCN(C)CC3)c2c1Br	0.79%	-0.14%	2.44%
O=C(C=C1c2ccccc2-c2ccccc21)NC1CCC(CN2CCC(c3c[nH]c4ccccc34)CC2)CC1 (stereo unspecified)	0.2% and -2.16%	0.36% and -1.31%	-0.17% and -1.28%
CCCc1cc(O)c2c3c(c(=O)oc2c1)CN(C)CC3	0.29%	0.97%	1.39%
COC(=O)c1ccc(CC(C)NCC(O)c2cccc(I)c2)cc1 (stereo unspecified)	-0.53%	-1%	0.29%
CN(C)CCCOc1ccc(CN2CCC(c3c[nH]c4ccc(NCC5CCCCC5)cc34)CC2)cc1	3.02%	3.5%	3.06%
Cc1cc(N)nc2cc(CNCCc3ccccc3Br)ccc12	0.26%	0.02%	-0.67%
CCCCC/C=C/C(=O)NC1CCC(CN2CCC(c3c[nH]c4ccccc34)CC2)CC1 (stereo unspecified)	2.84%	2.43%	4.05%
CCOc1ccc(CN(CCc2ccc3c(c2)OCO3)Cc2cc(OC)ccc2O)cc1	4.49%	4.01%	6.07%
CSc1nccc(-c2ccc(S(=O)(=O)NC3CCC(CN4CCC(c5c[nH]c6ccccc56)CC4)CC3)s2)n1 (stereo unspecified)	2.14% and 2.23%	0.65% and 1.79%	2.7% and 0.3%
COCCNCc1cccc(-c2ccc(CN(C(=O)NC3CCCCC3)C3CCN(Cc4ccccc4)CC3)cc2)c1	7.28%	3.57%	2.09%
COc1ccc(CCNCc2ccc3nc(N)c(C)cc3c2)cc1	0.92%	2.14%	3.68%
CCN(CC)CCOC(=O)C(OC)(c1ccccc1)c1ccccc1	0.95%	3%	1.83%
O=c1n[n+](C2CCCCC2)[n-]o1	-0.73%	-0.13%	-0.34%
O=C(/C=C/c1ccc(Cl)c(Cl)c1)NC1CCC(CN2CCC(c3c[nH]c4ccc(O)cc34)CC2)CC1 (stereo unspecified)	1.43% and 1.97%	0.14% and 2.98%	-2.67% and 3.13%
COc1cc(NCCCNC(=O)c2cn(Cc3ccccc3)c3ccccc23)nc2ccccc12	-0.26%	-0.48%	-1.02%
CCCc1c(C(=O)NC2CCC(CN3CCC(c4c[nH]c5ccccc45)CC3)CC2)cnn1-c1ccc(Cl)cc1 (stereo unspecified)	-0.47%	-1.46%	-1.49%
Oc1ccc(Cl)cc1CN1CCC(CCOC(c2ccccc2)c2ccccc2)CC1	9.61%	9.6%	7.84%

SMILES	inhibition [1]	inhibition [2]	inhibition [3]
Cn1c(C2CC3CCC(C2)N3CC2CCC(NC(=O)/C=C/c3ccc(Cl)c(Cl)c3)CC2)nc2ccccc21 (stereo unspecified)	4.11%	3.19%	2.69%
Cc1ccc(C2(O)CC3CCC(C2)N3C)cc1 (stereo unspecified)	2.44%	2.72%	3.25%
NCc1ccc(-c2ccccc2CN(C(=O)Nc2ccccc2)C2CCN(Cc3ccccc3)CC2)cc1	2.32%	1.83%	-3.48%
CCc1nc(N)nc(N)c1-c1cccc(Cl)c1	2.71%	2.32%	3.02%
Oc1ccc(CN2CCN(CCOC(c3ccccc3)c3ccccc3)CC2)cc1Cl	0.53%	3.98%	-1.69%
Cc1cccc(N2CCN(Cc3cc(Cl)ccc3O)CC2)c1C	0.93%	1.18%	3.25%
O=C(NC1CCC(CN2CCC(c3c[nH]c4ccccc34)CC2)CC1)c1cc(-c2cccc(Cl)c2)n(-c2ccc(Cl)cc2Cl)n1 (stereo unspecified)	1.34%	-0.46%	0.47%
CCOC(C(=O)OCC1CCCN(C)C1)(c1ccccc1)c1ccccc1 (stereo unspecified)	4.97%	4.46%	5.83%
CC1(C)CCCN(C(=O)Cc2ccc3c(c2)CCCC3)C1CN1CC=CC1 (stereo unspecified)	8.1%	8.82%	8.93%
O=C(Cc1c(-c2ccccc2)[nH]c2ccccc12)NC1CCC(CN2CCC(c3c[nH]c4ccccc34)CC2)CC1 (stereo unspecified)	4.32%	4%	2.03%
CC(=O)N(Cc1ccccc1-c1cccc(CNCCc2ccccc2)c1)C1CCN(Cc2ccccc2)CC1	8.96%	7.85%	7.27%
O=C(/C=C/c1ccc(Cl)c(Cl)c1)NC1CCC(CN2CCC(c3c[nH]c4cc(O)ccc34)CC2)CC1 (stereo unspecified)	3.03%	0.88%	-0.33%
Oc1cc2c(cc1CN1CCN(Cc3ccccc3)CC1)CCC2	0.8%	1.17%	-1.19%
O=C(NC1CCC(CN2CCC(c3c[nH]c4ccccc34)CC2)CC1)c1ccc(-c2cc(C(F)(F)F)ccc2Cl)o1 (stereo unspecified)	4%	6.53%	3.83%
Cn1nc(C(F)(F)F)cc1-c1ccc(C(=O)NC2CCC(CN3CCC(c4c[nH]c5ccccc45)CC3)CC2)s1 (stereo unspecified)	6.48%	4.44%	2.24%
COc1ccc(OC)c(C(O)C(C)NCc2cc(Cl)ccc2O)c1 (stereo unspecified)	0.78%	1.14%	1.94%
COc1cccc(CN2CCC(CCOC(c3ccccc3)c3ccccc3)CC2)c1O	2.87%	-0.08%	-0.42%
Cc1cc(CN2CCN(CCOC(c3ccccc3)c3ccccc3)CC2)ccc1O	16%	13.2%	13.6%
Oc1ccc(CN2CCN(CCOC(c3ccc(F)cc3)c3ccc(F)cc3)CC2)cc1Cl	4.68%	-0.31%	-0.74%
O=[N+]([O-])c1ccc(Oc2c(Cl)cc(S(=O)(=O)NC3CCC(CN4CCC(c5c[nH]c6ccccc56)CC4)CC3)cc2Cl)c(Cl)c1 (stereo unspecified)	2.41%	0.39%	-1.14%
CC(=O)C1(c2ccccc2)CCN(CCC(NC(=O)c2cc(C(F)(F)F)cc(C(F)(F)F)c2)c2ccc(Cl)c(Cl)c2)CC1 (stereo unspecified)	-0.39%	0.71%	5.98%
CCc1ccc(CC(C)NCC(O)c2ccccc2)cc1 (stereo unspecified)	1.06%	1.04%	1.94%
O=C(/C=C/c1ccc(Cl)c(Cl)c1)NC1CCC(CN2CCC(c3c[nH]c4ccccc34)CC2)CC1 (stereo unspecified)	2.35%	1.2%	1.83%
CC[C@H]1CN2CC[C@H]1C[C@H]2[C@H](O)c1cc(-c2ccccc2C)nc2ccc(OC)cc12	0.33%	0.37%	-4.71%

SMILES	inhibition [1]	inhibition [2]	inhibition [3]
COc1ccc(CN2CCN(CCOC(c3ccccc3)c3ccccc3)CC2)c(O)c1	3.13%	2.42%	0.74%
CC(C)/C(=C(/F)CN1C(=O)C(NC(=O)c2cc3ccccc3[nH]2)C(=O)N(c2ccccc2)c2ccccc21)c1ccccc1 (stereo unspecified)	-0.35%	-0.22%	-1.01%
CC1=CC(=O)[C@@H](O)[C@]2(C)[C@H]3[C@@]4(O)OC[C@@]35[C@@H](C[C@@H]12)OC(=O)C[C@H]5[C@@H](C)[C@H]4O	7.27%	2.51%	0.79%
CNCCCCCCc1ccc(CC(C)NCC(O)c2cccc(Cl)c2)cc1 (stereo unspecified)	6.3%	2.29%	0.1%
CN1CC=C(c2c[nH]c3ccc(Sc4ccccc4)cc23)CC1	1.74%	2.9%	3.42%
Cc1cc(O)cc2c(C3CCN(CC4CCN(C(=O)/C=C/c5ccc(Cl)c(Cl)c5)CC4)CC3)c[nH]c12	0.1%	-0.37%	0.13%
COc1ccc2[nH]cc(C3CC4CCC(C3)N4CCC3CCN(C(=O)/C=C/c4ccc(Cl)c(Cl)c4)CC3)c2c1 (stereo unspecified)	-0.2%	1.01%	0.71%
CCCCCSc1cc(O)c(C(CNC)C(C)C)cc1OC (stereo unspecified)	1.1%	-1.89%	-2.39%
CN(C)c1cccc(CN2CC=C(c3c[nH]c4ccc(Cl)cc34)CC2)c1	8.22%	6.95%	4.91%
Cc1c(C)c2c(c(C)c1O)CC[C@@](C)(C(=O)NC1CCC(CN3CCC(c4c[nH]c5ccccc45)CC3)CC1)O2 (stereo partly specified)	6.35%	5.08%	3.01%
CCCCCCCc1cc(=O)c2ccccc2[nH]1	12.7%	3.61%	1.21%
CCOc1ccc2nccc([C@@H](O)[C@@H]3C[C@@H]4CCN3C[C@@H]4CC)c2c1	1.23% and 2.9%	1.71% and 3.63%	3.59% and -0.94%
OC(CNC1CCCCC1)c1ccc(Cl)c(Cl)c1 (stereo unspecified)	-1.03%	-0.96%	-0.95%
COCC(=O)N(Cc1cccc(-c2ccc(CNCCc3ccccc3)cc2)c1)C1CCN(Cc2ccccc2)CC1	3.83%	5.42%	2.98%
CNCCc1c(O)ccc2ccccc12	2.95%	3.27%	3.59%
Cc1[nH]c2ccc(NS(C)(=O)=O)cc2c1C1CCN(CC2CCN(C(=O)/C=C/c3ccc(Cl)c(Cl)c3)CC2)CC1	-0.42%	1.08%	-0.21%
COc1ccc(CC(C)NCC(O)c2cccc(C(F)(F)F)c2)cc1F (stereo unspecified)	1.15%	1.15%	0.11%
CCC1(C)CC(CCNCc2ccccc2O)(c2ccc(C)cc2)CCO1 (stereo unspecified)	-0.22%	-2.9%	-0.15%
CC(Cc1ccc(OCCOc2ccccc2)cc1)NCC(O)c1cccc(Cl)c1 (stereo unspecified)	0.57%	1.43%	1.19%
CCOC(C(=O)OCC1CCCN1C(C)C)(c1ccccc1)c1ccccc1 (stereo unspecified)	3.57%	3.09%	1.53%
CC(C)CNCc1ccc(-c2ccc(CN(C(=O)Nc3ccccc3)C3CCN(Cc4ccccc4)CC3)cc2)cc1	3.1%	2.41%	4.94%
CC(C)CNCc1ccc(-c2cccc(CN(C(=O)Nc3ccccc3)C3CCN(Cc4ccccc4)CC3)c2)cc1	0.61%	-0.02%	-1.04%
O=C(/C=C/c1ccc(C(F)(F)F)cc1)NC1CCC(CN2CCC(c3c[nH]c4ccccc34)CC2)CC1 (stereo unspecified)	5.55% and -0.04%	5.47% and -0.38%	0.63% and -2.05%
O=C(CCc1ccc(Cl)cc1Cl)NC1CCC(CN2CCC(c3c[nH]c4ccccc34)CC2)CC1 (stereo unspecified)	1.11% and 15.9%	-0.14% and 8.88%	-2.05% and 8.96%
